# From ChEMBL document CHEMBL3433997, “St. Jude Leishmania screening dataset” (2016)
# Experiments:
# Format in all cases: functional
# [1] = target: Solute carrier family 2, facilitated glucose transporter member 1 (Homo sapiens) (UniProt P11166); assay: ST_JUDE_LEISH: Cytotoxicity at 2uM final concentration against transgenic Leishmania Mexicana promastigotes LmGLUT1 that are glucose transport deficient and complemented with the human glucose transporter GLUT1. Activity is measured by DNA content using SYBR green in vitro
# Chain of Solute carrier family 2, facilitated glucose transporter member 1 (Homo sapiens) (P11166 whole entry): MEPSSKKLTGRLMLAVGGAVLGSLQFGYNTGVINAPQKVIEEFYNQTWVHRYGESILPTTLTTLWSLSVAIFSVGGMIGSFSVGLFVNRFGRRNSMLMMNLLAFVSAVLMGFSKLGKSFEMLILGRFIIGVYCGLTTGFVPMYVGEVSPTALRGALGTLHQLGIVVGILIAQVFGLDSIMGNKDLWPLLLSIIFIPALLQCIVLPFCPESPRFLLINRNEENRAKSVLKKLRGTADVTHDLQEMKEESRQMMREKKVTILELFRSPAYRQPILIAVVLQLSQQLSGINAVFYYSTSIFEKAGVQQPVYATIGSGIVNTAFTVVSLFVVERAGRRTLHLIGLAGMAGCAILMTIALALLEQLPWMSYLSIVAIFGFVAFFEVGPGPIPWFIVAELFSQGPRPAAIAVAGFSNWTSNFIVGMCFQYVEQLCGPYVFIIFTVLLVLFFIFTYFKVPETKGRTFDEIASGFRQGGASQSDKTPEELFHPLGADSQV
# [2] = target: Hexose transporter 1 (Plasmodium falciparum) (UniProt O97467); assay: ST_JUDE_LEISH: Cytotoxicity at 2uM final concentration against transgenic Leishmania Mexicana promastigotes LmPfHT that are glucose transport deficient and complemented with the Plasmodium falciparum hexose transporter. Activity is measured by DNA content using SYBR green in vitro
# [3] = target: Glucose transporter (Leishmania mexicana) (UniProt O61059); assay: ST_JUDE_LEISH: Cytotoxicity at 2uM final concentration against transgenic Leishmania Mexicana promastigotes LmGT2 that are glucose transport deficient and complemented with the L. Mexicana glucose transporter 2. Activity is measured by DNA content using SYBR green in vitro
Structure (SMILES),inhibition [1] [%],inhibition [2] [%],inhibition [3] [%]
N[C@@H](CCN1CCC(c2cccc(O)c2)CC1)Cc1ccc(F)c(F)c1,3.74,2.04,0.73
COc1ccc(C(=O)C2CC2CN2CC=C(c3c[nH]c4ccc(OC)nc34)CC2)cc1 (stereo unspecified),1.91,-1.74,2.37
CN(c1ccc(NC(=O)CCOc2ccccc2)cc1)C1CCN(Cc2cccc(O)c2)CC1,1.64,-0.45,-0.97
C=CC12CCN(CC1)C(C(O)c1ccnc3ccc(OC)cc13)C2 (stereo unspecified),0.26,0.03,-0.85
COC(=O)c1ccc(CC(C)NCC(O)c2cccc(OC(F)(F)F)c2)cc1 (stereo unspecified),0.35,1.5,1.7
O=C(/C=C/c1ccc(Cl)c(Cl)c1)NC1CCC(N2CCC(c3c[nH]c4ccc(O)cc34)CC2)CC1 (stereo unspecified),1.81,1.52,2.5
CC(=O)Nc1ccc(CN2CCC(N(C)c3cc(NC(=O)c4cccc(F)c4)ccn3)CC2)cc1,-0.4,-0.05,0.23
CC[C@H]1CN2CC[C@H]1C[C@H]2[C@H](O)c1cc(N2CCCC(C(=O)N(CC)CC)C2)nc2ccc(OC)cc12 (stereo partly specified),1.75,2.21,0.33
Cc1ccc2c(C3=CCN(CCCCC4(C)C(=O)Nc5c(F)cccc54)CC3)c(C)[nH]c2c1 (stereo unspecified),2.71,1.48,1.63
O=C1Nc2cccc3c2C1(CCCCCN1CC=C(c2c[nH]c4ccccc24)CC1)CCC3 (stereo unspecified),14.1,10.6,12.8
N#Cc1ccc(N(CCCO)Cc2ccccc2C(F)(F)F)cc1C(F)(F)F,-1.34,-1.78,-0.99
Cc1[nH]c2cc(F)ccc2c1C1=CCN(CCCCC2(C)C(=O)Nc3c(F)cccc32)CC1 (stereo unspecified),3.71,5.17,4.44
O=C(/C=C/c1ccc(Cl)c(Cl)c1)N1CCC(CN2CCC(c3c[nH]c4cc5c(cc34)OCO5)CC2)CC1,5.54,4.93,3.71
COc1cc(C=CC(=O)N2CCC(CN3CCC(c4c[nH]c5ccccc45)CC3)CC2)ccc1O,8.46,6.19,6.97
C=Cc1cc(OC)c2c(c1)c(=O)oc1c2cc(OC)c2c(O)ccc([C@H]3O[C@H]([C@H](C)O)[C@H](O)[C@H]3O)c21,12.1,32.6,8.58
O=C(/C=C/c1cc(C(F)(F)F)ccc1F)NC1CCC(CN2CCC(c3c[nH]c4ccccc34)CC2)CC1 (stereo unspecified),6.52,5.67,6.74

Structure (SMILES),inhibition [1] [%],inhibition [2] [%],inhibition [3] [%]
CC(C)CNCc1cccc(-c2ccc(CN(C(=O)Nc3ccccc3)C3CCN(Cc4ccccc4)CC3)cc2)c1,2.16,2.2,2.04
O=C(/C=C/c1cc(F)c(F)cc1F)N1CCC(CN2CCC(c3c[nH]c4ccccc34)CC2)CC1,0.47,1.36,0.46
CC[C@H]1CN2CC[C@H]1C[C@H]2[C@H](O)c1cc(-c2cccc(F)c2)nc2ccc(OC)cc12,8.98,7.25,5.44
CNC(=O)c1ccc2[nH]cc(C3CCN(CC4CCC(NC(=O)/C=C/c5ccccc5Cl)CC4)CC3)c2c1 (stereo unspecified),10.8,9.61,8.45
COc1cccc(C(=O)C2CC2CN2CC=C(c3c[nH]c4cccc(Br)c34)CC2)c1 (stereo unspecified),1.59,1.08,-0.34
COC(=O)C(C)(C)c1ccc(CC(C)NCC(O)c2cccc(C(F)(F)F)c2)cc1 (stereo unspecified),10.5,6.92,9.96
COc1cc(CC(C)NCC(O)c2cccc(C(F)(F)F)c2)ccc1OCc1ccccc1 (stereo unspecified),4.94,4.6,3.99
Cc1[nH]c2c(C)cc(NS(C)(=O)=O)cc2c1C1CCN(CC2CCN(C(=O)/C=C/c3ccc(Cl)c(Cl)c3)CC2)CC1,1.48,3.63,4.65
CN(C)c1cccc(CCNCCc2c[nH]c3ccc(Cl)cc23)c1,-1.51,4.45,1.58
CCN(CC)CCN1C(=O)C(O)(c2ccccc2Cl)c2c1cc(C#N)cc2C(F)(F)F (stereo unspecified),2.9,2.02,4.08
COC(=O)c1ccc(CC(C)NCC(O)c2ccc(Cl)c(Cl)c2)cc1 (stereo unspecified),6.46,3.9,5.96
CN(C)CCC(=O)c1ccccc1,3.21,4.48,1.99
CCC(C)CN1CCC(N(C)c2cc(NC(=O)c3cccc(C)c3)ccn2)CC1 (stereo unspecified),-1.69,1.14,-0.14
CN(C)CCc1c[nH]c2ccc(C(=O)Nc3ccc(-c4ccncc4)cc3)cc12,0.58,0.83,0.61
Cc1cc2ccc(CNCCc3ccccc3Br)cc2nc1N,3.28,2.77,3.87
CC[C@H]1CN2CCc3cc(OC)c(OC)cc3[C@@H]2C[C@@H]1C[C@H]1NCCc2c1cc(OC)c(OC)c2Br,88,86.6,84.7
